# ± gives the standard deviation.
# T1: HaloTag-ATRX ADD domain (163-292)
# T1 chain: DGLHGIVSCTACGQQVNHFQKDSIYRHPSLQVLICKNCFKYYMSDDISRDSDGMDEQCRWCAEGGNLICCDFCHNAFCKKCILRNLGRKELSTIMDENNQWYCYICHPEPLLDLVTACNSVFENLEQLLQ
# Key:
# Assay in all cases: peptide microarray binding signal (635 nm), min-max normalized on array (fraction of array maximum); higher = stronger binding
# Details in all cases: peptide region: H2A 1-13
# [1] = target: T1, HaloTag-ATRX ADD domain (163-292)
# Method: (§1)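 Histone 13-mer peptides were synthesized as cellulose conjugates with a C-terminal 20-atom PEG linker and printed in triplicate on nitrocellulose. The sequence given is the unmodified backbone; PTMs (Kme1/2/3, Kac, Sph/Tph, Rme/Rme2a/Rme2s, Rcit) are listed in the label and the 'peptide modifications' condition. Slides were probed at 4 °C for 1 h with biotin-labelled (HQ)5-HaloTag reader fusions (ATRX-ADD, ING2-PHD) then streptavidin-Alexa647, or with rabbit histone antibodies then anti-rabbit Alexa647. The mean 635 nm signal of the triplicate spots was scaled 0-1 between the lowest and highest values on each array.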
# [2] = target: HaloTag-ING2 PHD (mouse Ing2 200-280)
# Method: as §1
# [3] = target: anti-H3K4me3 antibody ab8580
# Method: as §1
# [4] = target: anti-H3K9me3 antibody ab8898
# Method: as §1
# [5] = peptide modifications: H2AR3cit, binder concentration: 1:2,000 dilution
# [6] = peptide modifications: H2AR3cit, binder concentration: 1:10,000 dilution
# [7] = peptide modifications: H2AR3me1, binder concentration: 1:2,000 dilution
# [8] = peptide modifications: H2AR3me1, binder concentration: 1:10,000 dilution
# [9] = peptide modifications: H2AR3me2a, binder concentration: 1:2,000 dilution
# [10] = peptide modifications: H2AR3me2a, binder concentration: 1:10,000 dilution
# [11] = peptide modifications: H2AS1ph, binder concentration: 1:2,000 dilution
# [12] = peptide modifications: H2AS1ph, binder concentration: 1:10,000 dilution
# [13] = peptide modifications: H2AS1ph H2AR3me1, binder concentration: 1:2,000 dilution
# [14] = peptide modifications: H2AS1ph H2AR3me1, binder concentration: 1:10,000 dilution
binder,measurement,setting,value
SGRGKQGGKARAK [H2A 1-13 S G Rcit G K Q G G K A R A K],peptide microarray binding signal,"[1]; peptide modifications: H2AR3cit, binder concentration: 50 nM",0.00257 ± 6.9e-05
same,peptide microarray binding signal,"[1]; peptide modifications: H2AR3cit, binder concentration: 500 nM",0.00614 ± 6.4e-05
same,peptide microarray binding signal,"[2]; peptide modifications: H2AR3cit, binder concentration: 10 nM",0.00137 ± 3.3e-05
same,peptide microarray binding signal,"[2]; peptide modifications: H2AR3cit, binder concentration: 100 nM",0.00262 ± 0.0002
same,peptide microarray binding signal,[3]; [5],0.000245 ± 2.6e-06
same,peptide microarray binding signal,[3]; [6],0.000514 ± 5.5e-06
same,peptide microarray binding signal,[4]; [5],0.000181
same,peptide microarray binding signal,[4]; [6],0.000404 ± 4.4e-06
SGRGKQGGKARAK [H2A 1-13 S G Rme G K Q G G K A R A K],peptide microarray binding signal,"[1]; peptide modifications: H2AR3me1, binder concentration: 50 nM",0.00254 ± 4.9e-05
same,peptide microarray binding signal,"[1]; peptide modifications: H2AR3me1, binder concentration: 500 nM",0.005096 ± 3.3e-05
same,peptide microarray binding signal,"[2]; peptide modifications: H2AR3me1, binder concentration: 10 nM",0.00286 ± 0.00013
same,peptide microarray binding signal,"[2]; peptide modifications: H2AR3me1, binder concentration: 100 nM",0.004039 ± 3.4e-05
same,peptide microarray binding signal,[3]; [7],0.000491 ± 9.7e-06
same,peptide microarray binding signal,[3]; [8],0.000514 ± 5.5e-06
same,peptide microarray binding signal,[4]; [7],0.000181
same,peptide microarray binding signal,[4]; [8],0.000404 ± 8.8e-06
SGRGKQGGKARAK [H2A 1-13 S G Rme2a G K Q G G K A R A K],peptide microarray binding signal,"[1]; peptide modifications: H2AR3me2a, binder concentration: 50 nM",0.005172 ± 5e-05
same,peptide microarray binding signal,"[1]; peptide modifications: H2AR3me2a, binder concentration: 500 nM",0.0126 ± 0.00024
same,peptide microarray binding signal,"[2]; peptide modifications: H2AR3me2a, binder concentration: 10 nM",0.00382 ± 0.0003
same,peptide microarray binding signal,"[2]; peptide modifications: H2AR3me2a, binder concentration: 100 nM",0.0113 ± 0.00033
same,peptide microarray binding signal,[3]; [9],0.00119 ± 9.3e-05
same,peptide microarray binding signal,[3]; [10],0.00143 ± 2.4e-05
same,peptide microarray binding signal,[4]; [9],0.000483 ± 1.2e-05
same,peptide microarray binding signal,[4]; [10],0.00075 ± 7.9e-06
SGRGKQGGKARAK [H2A 1-13 Sph G R G K Q G G K A R A K],peptide microarray binding signal,"[1]; peptide modifications: H2AS1ph, binder concentration: 50 nM",0.00235 ± 3.8e-05
same,peptide microarray binding signal,"[1]; peptide modifications: H2AS1ph, binder concentration: 500 nM",0.00462 ± 0.00011
same,peptide microarray binding signal,"[2]; peptide modifications: H2AS1ph, binder concentration: 10 nM",0.002148 ± 1.2e-05
same,peptide microarray binding signal,"[2]; peptide modifications: H2AS1ph, binder concentration: 100 nM",0.00312 ± 0.00029
same,peptide microarray binding signal,[3]; [11],0.000208 ± 2.2e-06
same,peptide microarray binding signal,[3]; [12],0.000342 ± 3.8e-06
same,peptide microarray binding signal,[4]; [11],0.000166 ± 3.6e-06
same,peptide microarray binding signal,[4]; [12],0.000231 ± 2.6e-06
SGRGKQGGKARAK [H2A 1-13 Sph G Rme G K Q G G K A R A K],peptide microarray binding signal,"[1]; peptide modifications: H2AS1ph H2AR3me1, binder concentration: 50 nM",0.0036 ± 0.00033
same,peptide microarray binding signal,"[1]; peptide modifications: H2AS1ph H2AR3me1, binder concentration: 500 nM",0.00495 ± 6.5e-05
same,peptide microarray binding signal,"[2]; peptide modifications: H2AS1ph H2AR3me1, binder concentration: 10 nM",0.00346 ± 0.00011
same,peptide microarray binding signal,"[2]; peptide modifications: H2AS1ph H2AR3me1, binder concentration: 100 nM",0.00446 ± 0.00061
same,peptide microarray binding signal,[3]; [13],0.000566 ± 1.9e-05
same,peptide microarray binding signal,[3]; [14],0.000799 ± 8.3e-06
same,peptide microarray binding signal,[4]; [13],0.000287 ± 2.9e-06
same,peptide microarray binding signal,[4]; [14],0.000807 ± 1.5e-05
